Experimental data reported in PubChem BioAssay AID651768 (National Center for Advancing Translational Sciences (NCATS), 2012).
The whole screen tested about 360,000 compounds, of which about 1,700 (0.47%) were called active. Entries that show only a call come without a potency. Roughly 2% stayed inconclusive and do not appear here. The call rests on the fitted dose curve; in most records, active means well fitted inhibition curve with a large enough effect; inconclusive means small, poorly fitted or top-dose-only effect; inactive means no such curve, though single readings can be large or run the other way. For the sample, actives were picked, then their nearest neighbours and some compounds at random.

target: Bifunctional 3'-5' exonuclease/ATP-dependent helicase WRN (Homo sapiens) (UniProt Q14191); test: qHTS for Inhibitors of WRN Helicase; conditions: WRN helicase unwinding, fluorescent forked duplex, kinetic; series mostly up to 114 µM; further: nearly all actives have a fitted effect of over 55% in size
Method in brief: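 Screening of the MLSMR collection measured strand separation of a quenched forked DNA duplex (100 nM) by 20 nM WRN with 2 mM ATP, all final. Compounds were preincubated with enzyme 15 min at room temperature.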
Potency means the concentration at half of the fitted maximal effect.

Chain of Bifunctional 3'-5' exonuclease/ATP-dependent helicase WRN (Homo sapiens) (Q14191 whole entry, looked up): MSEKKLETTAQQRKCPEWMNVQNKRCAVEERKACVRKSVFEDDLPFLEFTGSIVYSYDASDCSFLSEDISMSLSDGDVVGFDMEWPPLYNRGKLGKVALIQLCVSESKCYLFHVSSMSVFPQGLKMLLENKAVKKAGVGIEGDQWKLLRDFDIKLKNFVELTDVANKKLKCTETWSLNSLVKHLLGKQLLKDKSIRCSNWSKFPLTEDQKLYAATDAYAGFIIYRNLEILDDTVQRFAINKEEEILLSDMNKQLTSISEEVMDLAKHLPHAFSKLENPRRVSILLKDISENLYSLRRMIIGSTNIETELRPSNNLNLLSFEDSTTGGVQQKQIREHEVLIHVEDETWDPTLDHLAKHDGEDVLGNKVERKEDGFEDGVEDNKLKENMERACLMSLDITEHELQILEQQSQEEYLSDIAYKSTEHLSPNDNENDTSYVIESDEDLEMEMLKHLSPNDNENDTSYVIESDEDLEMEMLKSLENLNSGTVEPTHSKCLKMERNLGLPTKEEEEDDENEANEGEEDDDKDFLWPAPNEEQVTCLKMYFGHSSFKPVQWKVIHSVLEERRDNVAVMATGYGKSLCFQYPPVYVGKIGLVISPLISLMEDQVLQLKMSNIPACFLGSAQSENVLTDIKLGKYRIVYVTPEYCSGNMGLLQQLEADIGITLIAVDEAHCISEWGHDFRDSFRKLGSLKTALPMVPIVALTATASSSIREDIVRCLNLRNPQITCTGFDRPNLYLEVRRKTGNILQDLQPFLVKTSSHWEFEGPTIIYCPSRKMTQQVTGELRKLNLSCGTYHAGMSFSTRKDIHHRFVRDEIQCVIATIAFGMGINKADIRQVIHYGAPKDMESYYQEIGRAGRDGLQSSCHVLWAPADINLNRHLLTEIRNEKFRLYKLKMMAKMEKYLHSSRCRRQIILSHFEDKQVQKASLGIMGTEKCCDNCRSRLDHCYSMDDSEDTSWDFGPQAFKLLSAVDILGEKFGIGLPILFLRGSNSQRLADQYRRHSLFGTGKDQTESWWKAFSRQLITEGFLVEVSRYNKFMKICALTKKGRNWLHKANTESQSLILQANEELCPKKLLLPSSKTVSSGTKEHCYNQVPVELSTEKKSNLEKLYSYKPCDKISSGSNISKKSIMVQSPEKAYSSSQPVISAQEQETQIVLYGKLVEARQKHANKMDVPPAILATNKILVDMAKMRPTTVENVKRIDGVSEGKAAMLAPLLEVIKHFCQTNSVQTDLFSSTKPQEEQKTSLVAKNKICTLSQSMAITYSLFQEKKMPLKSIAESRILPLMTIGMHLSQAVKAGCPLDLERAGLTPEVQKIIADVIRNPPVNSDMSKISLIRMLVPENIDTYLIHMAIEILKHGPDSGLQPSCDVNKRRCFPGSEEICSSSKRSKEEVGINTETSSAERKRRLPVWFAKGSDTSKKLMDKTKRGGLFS

Row | SMILES | Potency
1 | CC(=O)N(C1=C(Cl)C(=O)c2ccccc2C1=O)c1ccc(C(=O)O)cc1 | 35.5 µM (active)
2 | CCOc1ncccc1C(=O)NNC(=O)c1cccc(S(=O)(=O)Nc2ccccc2OC)c1 | inactive
3 | O=C(Nc1cccc([N+](=O)[O-])c1)N1CCc2ccccc2C1 | inactive
4 | O=C(CSC(=S)N1CCOCC1)c1ccccc1 | inactive
5 | O=C1C=CC(=O)N1c1ccc(N2CCCCC2)cc1 | 39.8 µM (active)
6 | CCN(CC)C(=O)C1=C(C)N(Cc2ccc(OC)cc2)C(=O)C(CC(=O)NCc2ccco2)C1 (stereo not drawn) | inactive
7 | C=CCN1CCN(c2ccncc2S(=O)(=O)N2CCN(C)CC2)CC1 | inactive
8 | CCCCSc1nnc2c(n1)OC=Nc1ccccc1-2 | inactive
9 | O=C(/C=C/Sc1ncn[nH]1)c1ccc(Cl)cc1 | 35.5 µM (active)
10 | O=C(N/N=C/c1sc(N2CCCCC2)nc1-c1cccs1)c1cccnc1 | inactive
11 | COc1cc2cc(CN(CCN3CCCC3)C(=O)Nc3ccccc3Cl)c(=O)[nH]c2cc1OC | inactive
12 | O=C(OC12CC3CC(CC(C3)C1)C2)c1ccc(NCc2cc(O)ccc2O)cc1 | inactive
13 | O=C(CC1SC(N2CCOCC2)=NC1=O)Nc1ccccc1F (stereo not drawn) | inactive
14 | Cc1ccc(NC(=O)OCCNC(=O)c2ccncc2)cc1 | inactive
15 | N#Cc1c(C(F)(F)F)cc(-c2cccs2)nc1N1CCCCC1 | inactive
16 | O=C(c1ccccc1)c1cc(-c2ccccn2)c(N2CCOCC2)s1 | inactive
17 | O=C(O)CSc1ccc(S(=O)(=O)N2CCCC2)cn1 | inactive
18 | N#Cc1c(-c2cccs2)nc(SCC(=O)c2ccc(Br)cc2)[nH]c1=O | 50.1 µM (active)
19 | O=S(=O)(Nc1ccc(O)c2ccccc12)c1ccc(OC(F)(F)F)cc1 | 56.2 µM (active)

Row | SMILES | Potency
20 | NC(=O)c1c(NC(=O)CSc2nnc(-c3ccco3)n2N)sc2c1CCCC2 | 50.1 µM (active)
21 | COC(=O)[C@@]12C[C@@H](CC(=O)N3CCC(c4ccccc4)CC3)C(=O)N(Cc3ccccc3)C1=CCC(C)(C)C2 | inactive
22 | Cc1ccc(S(=O)(=O)N2CCC(=O)N([C@H](COCc3ccccc3)Cc3ccccc3)CC2)cc1 | inactive
23 | CN(C)c1ccc(C(CNC(=O)c2ccc(F)cc2)c2c[nH]c3ccccc23)cc1 (stereo not drawn) | inactive
24 | O=C1Nc2ccccc2-n2nnnc2C1N1CCN(c2cccc(C(F)(F)F)n2)CC1 (stereo not drawn) | inactive
25 | COc1ccc(S(=O)(=O)N2CCN(CC(=O)N3c4ccccc4CC3C)CC2)cc1OC (stereo not drawn) | inactive
26 | CCCCOc1ccc(Cl)cc1CSc1nncn1N | inactive
27 | O=C(Nc1ccc(OC(F)(F)F)cc1)c1ccc2c(c1)no[n+]2[O-] | inactive
28 | Clc1ccccc1CSc1nnc(-c2ccco2)c(-c2ccco2)n1 | 50.1 µM (active)
29 | CC1CCCN(C(=O)c2ccc3c(c2)C(=O)N(CCC2=CCCCC2)C3=O)C1 (stereo not drawn) | inactive
30 | CN1CCN(c2ccc(NC(=O)c3cc(Cl)c4c(c3)OCCO4)cc2)CC1 | inactive
31 | CCC1OC(C2CC2)CC2=C1C(=O)OC(C)(C)O2 (stereo not drawn) | inactive
32 | CC1=NN(c2ccc(Cl)c(C(=O)O)c2)C(=O)/C1=C/c1ccc(-c2ccccc2[N+](=O)[O-])o1 | 44.7 µM (active)
33 | Cc1cccc(N2CC(C)Cn3c2nc2c3c(=O)n(CC(=O)OCc3ccccc3)c(=O)n2C)c1 (stereo not drawn) | inactive
34 | O=C(NC1=CC(=O)c2ccccc2C1=O)c1ccccc1 | inactive
35 | CN(C(=O)COC(=O)c1cc(-c2ccco2)nc2ccccc12)C1CCS(=O)(=O)C1 (stereo not drawn) | 31.6 µM (active)
36 | CC(C)OC(=O)c1ccc(NCc2cc(O)ccc2O)cc1Cl | inactive
37 | COC1=CCC2([N+](=O)[O-])CN(CC(=O)O)CC1([N+](=O)[O-])C2 (stereo not drawn) | inactive
38 | Cc1ccccc1-c1nc(NC(C)C)nc2cc(-c3ccccc3)sc12 | inactive
